AmpC detergent: inhibitors of E. coli AmpC beta-lactamase with detergent | AID 485294 | Potency, µM (highest dose often 114 µM), for the others: at the top dose activity change, negative = inhibition, usual class: inhibitors | actives 0.041% (n = 370,000) | AmpC hydrolysis of nitrocefin, absorbance 480 nm, 0.01% Triton | P00811;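 note: 0% = no-compound wells and -100% = no-enzyme wells; nearly all actives have a fitted effect of over 25% in size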
Target sequence (P00811 whole entry, looked up): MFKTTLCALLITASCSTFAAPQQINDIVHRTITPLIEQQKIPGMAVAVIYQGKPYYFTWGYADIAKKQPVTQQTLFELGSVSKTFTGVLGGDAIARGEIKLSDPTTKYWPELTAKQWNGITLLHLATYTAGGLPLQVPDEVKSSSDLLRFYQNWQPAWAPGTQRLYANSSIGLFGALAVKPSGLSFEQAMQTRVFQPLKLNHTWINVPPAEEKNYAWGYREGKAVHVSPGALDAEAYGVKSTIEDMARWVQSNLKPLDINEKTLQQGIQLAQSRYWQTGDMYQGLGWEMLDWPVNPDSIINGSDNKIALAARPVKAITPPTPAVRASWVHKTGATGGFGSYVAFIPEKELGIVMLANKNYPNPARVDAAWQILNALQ
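20 mM phosphate pH 7.0 + 0.01% (detergent screen) or 0.0001% Triton X-100; 5.3 nM AmpC reagent; cpd preinc 15 min RT; nitrocefin (800 uM stock) to start; A480 q20 s × 4 min; Activity was normalised to no-enzyme and no-compound control wells.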
Pf growth 48h: inhibits P. falciparum growth in the first generation, 48 h. Potency, µM (series often up to 28.7 µM), without a hit: at the highest dose activity change, negative = inhibition, hits mostly inhibitors. P. falciparum luciferase growth in erythrocytes, 48 h. actives 5.9% (n = 310,000); note: % is set by controls: 0 for no effect and ±100 for the full control effect
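Erythrocytes infected with P. falciparum carrying an integrated firefly luciferase reporter (2% hematocrit, 0.1% parasitemia final) were exposed to compounds in RPMI 1640 with 0.5% Albumax at 37 C, 5% CO2. Growth inhibition was scored as reduced luminescence.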
Sm TGR block: S. mansoni TGR enzyme inhibition. Q962Y6. purified TGR, DTNB reduction, TNB absorbance 405 nm. Potency, µM (series often up to 114 µM), for inactives: at the highest dose activity change, negative = inhibition, usual class: inhibitors. actives 3% (n = 360,000). AID 485364; note: % is set by controls: 0 for no effect and ±100 for the full control effect; nearly all actives have a fitted effect of over 60% in size
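TGR 20 nM + NADPH 100 uM (dispensed conc.), cpd preinc 15 min RT; start with NADPH (500 uM addition) then DTNB (15 mM addition). Kinetic TNB absorbance, 405 nm filter. Four-parameter Hill fit across titration.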
AmpC no deterg: inhibitors of E. coli AmpC beta-lactamase without detergent. AmpC nitrocefin hydrolysis, absorbance 480 nm, 0.0001% Triton. Potency, µM (titrated, usually from 57.1 µM), for the others: top-dose activity change, negative = inhibition, actives largely listed as inhibitors. actives 0.52% (n = 330,000);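 note: plate controls were no compound for no effect and no enzyme for full effect; nearly all actives have a fitted effect of over 20% in size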
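20 mM phosphate pH 7.0 + 0.01% (detergent screen) or 0.0001% Triton X-100; 5.3 nM AmpC reagent; cpd preinc 15 min RT; nitrocefin (800 uM stock) to start; A480 q20 s × 4 min; Activity was normalised to no-enzyme and no-compound control wells.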
Pf growth 96h: inhibits malaria parasite growth, 96 h | P. falciparum luciferase reporter growth, 96 h | Potency, µM (series often up to 28.7 µM), without a hit: at the highest dose activity change, negative = inhibition, actives largely listed as inhibitors | actives 6.9% (n = 320,000) | AID 504834; note: % is set by controls: 0 for no effect and ±100 for the full control effect
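Two parasite generations (96 h, 37 C, 5% CO2) of compound exposure in infected erythrocytes (0.05% parasitemia, 2% hematocrit). Luciferase-reporter P. falciparum; decreased luminescence indicates inhibited growth, aimed at apicoplast-acting delayed death.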
SARS PLpro yeast: blocks SARS-CoV papain-like protease in a yeast assay | S. cerevisiae expressing SARS-CoV PLpro, growth rescue | Potency, µM (titrated, usually from 32.9 µM), for inactives: top-dose activity, positive = growth rescue, usual class: activators | actives 0.19% (n = 330,000) | AID 485353; calls by dose curve; note: 0% is about no effect; nearly all actives have a fitted effect of over 55% in size
The depositor's hits bear a star; ! = a repeat was not active; [ ] = dose if it differs, or a comment. Most compounds without a hit are left out; they make up all but 12% or so of the library. Unless noted, calls come from the whole dose curve; as a rule, active = well fitted curve in the direction sought with a large enough effect; inconclusive = small, poorly fitted or top-dose-only effect, or another doubt; inactive = no such curve, though single readings can be large; an effect the other way counts as inactive or inconclusive. Potency is the fitted concentration of half-maximal effect.

CCc1ccc(-c2nc(CSCC(=O)N3CCN(c4ccccn4)CC3)c(C)o2)cc1 was read as AmpC detergent -14%, Pf growth 48h 70%, Sm TGR block -2%, AmpC no deterg 178% and SARS PLpro yeast -10%.
Screening Cc1ccc(OCCOc2cccc(C=C3C(=O)NC(=O)NC3=O)c2)cc1 returned AmpC detergent inconclusive, Pf growth 48h 339%, Sm TGR block inconclusive, AmpC no deterg -10%, Pf growth 96h 6% and SARS PLpro yeast 4%.
For Cn1cnnc1SCC(=O)NN(c1ccccc1)c1ccccc1 the results were AmpC detergent 6%, Pf growth 48h 4%, Sm TGR block 9%, AmpC no deterg -15%, Pf growth 96h 31% and SARS PLpro yeast -16%.
COc1ccc(N2C(=O)CS/C2=N\C(=S)Nc2ccccc2)cc1 was read as AmpC detergent -4%, Pf growth 48h inconclusive, Sm TGR block 3%, AmpC no deterg -20%, Pf growth 96h inconclusive and SARS PLpro yeast 1%.
`O=C(O)/C=C/C(=O)Nc1ccc(Cl)cc1C(=O)c1ccccc1` gave AmpC detergent -8%, Pf growth 48h inconclusive, Sm TGR block 22µM*, AmpC no deterg -25%, Pf growth 96h inconclusive and SARS PLpro yeast -2%.
For C=CCN(c1ccccc1OC)S(=O)(=O)c1ccc(Cl)c(C(=O)Nc2ccc(N3CCOCC3)cc2)c1 the results were AmpC detergent -12%, Pf growth 48h 5.9µM*, Sm TGR block -12%, AmpC no deterg -8%[11.4 µM], Pf growth 96h 4.1µM* and SARS PLpro yeast 0%.
`CCOC(=O)c1c(C)[nH]c(C)c1C(=O)CSc1nc2ccccc2c(=O)n1-c1ccc(CC)cc1` gave AmpC detergent 1%, Pf growth 48h inconclusive, Sm TGR block 2%, AmpC no deterg -20%, Pf growth 96h 9.3µM* and SARS PLpro yeast 4%.
Screening CN1CCCN(Cc2nc(-c3ccc(Cl)cc3)no2)CC1 returned AmpC detergent -2%, Pf growth 48h 27%, Sm TGR block 18µM*, AmpC no deterg 17%, Pf growth 96h inconclusive and SARS PLpro yeast 1%.
`CC(=C\c1ccco1)/C=C1/SC(=S)N(CC(=O)O)C1=O` gave AmpC detergent 2%, Pf growth 48h 30%, Sm TGR block 40µM*, AmpC no deterg -39%, Pf growth 96h -5% and SARS PLpro yeast 7%.
Screening FC(F)(F)c1ccc(CN2C[C@@H]3C(c4ccc(Cl)nc4)C4(c5cccnc5)CC3(C4)[C@H]2c2ccccc2)cc1 (stereo partly specified) returned AmpC detergent -2%, Pf growth 48h 3.3µM*, Sm TGR block inconclusive, AmpC no deterg 60%, Pf growth 96h 2.3µM* and SARS PLpro yeast -5%.
Screening CN1CCC(NC(=O)c2cc(-c3cccc(Br)c3)nc3ccccc23)CC1 returned AmpC detergent -1%, Pf growth 48h 13µM*, Sm TGR block 20%, AmpC no deterg 31%, Pf growth 96h -11% and SARS PLpro yeast 3%.
COc1ccc(C2=NCCn3nc4cc([N+](=O)[O-])ccc4c32)cc1 was read as AmpC detergent 5%, Pf growth 48h inconclusive, Sm TGR block 25µM*, AmpC no deterg 1%, Pf growth 96h inconclusive and SARS PLpro yeast -1%.
CCOc1ccccc1NC(=O)NC1Cc2ccccc2C1 was read as AmpC detergent 0%, Pf growth 48h inconclusive, Sm TGR block 17%, AmpC no deterg -18%, Pf growth 96h 8.3µM* and SARS PLpro yeast 1%.
`COc1ccc(OC)c(S(=O)(=O)N2CCN(c3ccccc3)CC2)c1` gave AmpC detergent inconclusive, Pf growth 48h -8%, Sm TGR block -4%, AmpC no deterg -8%, Pf growth 96h 0% and SARS PLpro yeast -14%.
For CCC(=O)Nc1cccc(C2=NN(c3ccccc3)C(c3ccc(OC)cc3)C2)c1 (stereo unspecified) the results were AmpC detergent 1%, Pf growth 48h inconclusive, Sm TGR block 8%, AmpC no deterg -6%, Pf growth 96h 13µM* and SARS PLpro yeast -6%.
`COc1ccc(Cl)cc1C(=O)NCC(c1ccc(N(C)C)cc1)N1CCCC1` (stereo unspecified) gave AmpC detergent -3% and Sm TGR block 1%.
Screening Cc1ccc(Cn2c(C)c3cnn(CC(=O)NC4CCCC4)c(=O)c3c2C)cc1 returned AmpC detergent -9%, Pf growth 48h 1%, Sm TGR block inconclusive, AmpC no deterg -12%, Pf growth 96h 9.3µM* and SARS PLpro yeast -1%.
`CC(C)P(=O)(c1cccc(C(=O)O)c1)C(C)C` gave AmpC detergent -11%, Pf growth 48h 17%, Sm TGR block -10%, AmpC no deterg -23%, Pf growth 96h inconclusive and SARS PLpro yeast inconclusive.
For O=C(Nc1cccc2nsnc12)C1CC(=O)N(c2ccccc2)C1 (stereo unspecified) the results were AmpC detergent -1%, Pf growth 48h -11%, Sm TGR block 4%, AmpC no deterg -6%, Pf growth 96h 19% and SARS PLpro yeast -7%.
Screening O=C(c1ccc2c(c1)N(Cc1cccc(Cl)c1)C(=O)c1ccccc1S2(=O)=O)N1CCN(Cc2ccccc2)CC1 returned AmpC detergent 12% and Sm TGR block 6%.
`COC(=O)CSc1ccc(S(=O)(=O)N2CCOCC2)cc1[N+](=O)[O-]` gave AmpC detergent -13%, Pf growth 48h 20%, Sm TGR block -4%, AmpC no deterg -14%, Pf growth 96h 10µM* and SARS PLpro yeast -9%.
For CCCCn1c(CCC(=O)O)nc2cc(S(=O)(=O)N3CCCC3)ccc21 the results were AmpC no deterg -1% and SARS PLpro yeast -1%.
Screening CN1C2=NCCN2C(=O)c2ccccc21 returned AmpC detergent 3%, Pf growth 48h 24%, Sm TGR block 2%, AmpC no deterg -10% and SARS PLpro yeast -2%.
`O=C(CCC1COc2ccccc2O1)NCc1ccco1` (stereo unspecified) gave AmpC detergent -10%, Pf growth 48h 5%, Sm TGR block 40µM*, AmpC no deterg -29%, Pf growth 96h 45% and SARS PLpro yeast 2%.
For Cc1cc2cc(CNC(=O)Nc3ccccc3)ccc2[nH]1 the results were AmpC detergent -4%, Pf growth 48h 156%, Sm TGR block -15%, AmpC no deterg 22µM*, Pf growth 96h 88% and SARS PLpro yeast -5%.
CCOC(=O)c1ccc(NC(=O)C2CCCN(S(=O)(=O)c3ccc(F)cc3)C2)cc1 (stereo unspecified) was read as AmpC detergent inconclusive, Sm TGR block -15%, AmpC no deterg -4%, Pf growth 96h 8.3µM* and SARS PLpro yeast -11%.

High-throughput results deposited in PubChem by National Center for Advancing Translational Sciences (NCATS).
